According to ChEMBL document CHEMBL3988442, “University of Dundee, Small-Polar-MMV Screening Library” (2021):
In all, about 53,000 compounds went through this assay and about 900 (1.7%) showed an effect of 50% or more. The list comes from a sample in which strong results are over-represented; it also holds similar structures and randomly drawn compounds.

What follows are compounds tested on Mycobacterium tuberculosis (assay: Cornell - Phenotypic assay to identify agents that inhibit growth of Mycobacterium tuberculosis). Settings: 10 mM as filed; unlikely as a test dose.
Assay type: functional
Design: scale not given: direction of the effect not stated beside the values

Compound | Percent Effect [%]
O=C(c1ccncc1F)N1CCc2ncnc(-c3ccncc3)c2CC1 | -7.007
OCCN1CCN(Cc2cc(Cl)cc3cccnc23)CC1 | -20.78
CNc1nc2c(s1)C(c1ccc(F)cc1Cl)CC(=O)N2 (centres undefined) | 32.27
CO[C@@H]1CCN(Cc2nccs2)C[C@@H]1Cc1ccccc1.O=C(O)C(F)(F)F | 17.77
Cc1[nH]ncc1CCCNC(=O)Nc1ccc(F)cc1 | -28.46
CN(Cc1cccs1)C1CCC[C@@H]2CN(C(=O)c3cccn3C)C[C@H]12 (some centres undefined) | 28.44
CC1(Cc2ccc(F)cc2)Cc2cc(C(=O)NCCO)ccc2O1 (centres undefined) | 0.603
CC(C)(C#N)C(=O)Nc1nccn1Cc1ccc(Br)cc1 | 15.16
Cc1nnc(CN(Cc2ccc3c(c2)OCO3)C2CCCCC2)o1 | 52.33
O=C(Cc1cccs1)NCc1ccnc(C2CCCOC2)n1 (centres undefined) | 6.218
CNC(=O)C1CCCN(C(=O)c2cncs2)C1 (centres undefined) | 43.16
CC(C)Cc1cc(NC(=O)c2ccccc2F)n(C)n1 | 11
N#Cc1nc(COc2ccc3c(c2)OCO3)oc1NC1CCCCC1 | 58.43
COc1cccc(N2CCN(Cc3ccc4ccn(C)c4c3)CC2=O)c1 | 57.23
CNc1oc(-c2ccc(OC)c(S(=O)(=O)N3CCCC3)c2)nc1C#N | 17.45
Cc1nc(Nc2nnc(C)s2)cc(C2CCCN2c2ccncc2)n1 (centres undefined) | -13.84
O=C(C1CC1)N1CCCC(C2=Nc3ccccc3S(=O)(=O)N2)C1 (centres undefined) | 29.99
Cc1nc(N2CCCC2)nc2c1CCN(Cc1ccsc1)CC2.O=C(O)C(F)(F)F | 72.79
CCN(CC1CCCO1)C(=O)Nc1ccc(F)cc1OC (centres undefined) | 2.654
COCCNC(=O)CCc1c(C)nn(-c2nc(C)c(C)c(=O)[nH]2)c1C | 25.57
Cc1nnc(CN2CCCC2c2ccsc2)o1 (centres undefined) | 14.43
O=C(c1cc(C2CC2)n[nH]1)N1C[C@H]2CC[C@](O)(c3ccccc3F)[C@H]2C1 | 50.52

Compound | Percent Effect [%]
CC(C)=CCN1C[C@@H]2CN(C(=O)c3ccc(CO)cc3)C[C@]2(C(=O)O)C1 | 22.99
CC(C)c1noc(CN2CCN(C(=O)c3cc(Cl)ccc3F)CC2)n1 | 34.44
O=C(O)C(F)(F)F.c1coc(CN2CCCn3c(nnc3Cn3cccc3)C2)c1 | 21.05
O=C(Nc1ccnc2ccnn12)c1ccc(N2CCC(O)CC2)cc1 | 85.62
Fc1ccccc1CC1CCN(Cc2ccccn2)CC1 | 29.36
CCc1cc(C(=O)N2CCC3(CCCN(CC4CC4)C3=O)C2)cs1 (centres undefined) | 1.27
CC(C)c1noc(CCCC(=O)Nc2cccc(F)c2)n1 | -20.44
CCOC(=O)CC(c1ccc(OC)c(OC)c1)c1c(O)n[nH]c1C (centres undefined) | 17.75
CN(C)C(=O)C1CN(c2ccncn2)CCN(C2CCOCC2)C1 (centres undefined) | -28.59
Cn1nc(CNC(=O)C2CC2)cc1C1CC1 | 29.19
COc1ncccc1CNCc1c(C(C)C)nn(C)c1OC | 20.17
Cc1cc(-c2cnc(N3CCOCC3)nc2-c2cccnc2C)on1 | 6.202
Cc1cc(N2CCSCC2)ccc1NC(=O)N(CCO)C1CC1 | 109.4
CCN1c2ccc(-c3cncn3CCCn3ccnc3C)cc2CC1C.Cl (centres undefined) | 54.49
COc1cccc(-c2nc(C)c(C(=O)N[C@@H](CCSC)C(=O)O)s2)c1 | 4.928
CCCn1cc(-c2ccnc(NC3CCCc4ccccc43)n2)c(C)n1 (centres undefined) | 106.6
CC(C)(C)c1n[nH]cc1CNCC1CCN(C2CC2)C1.Cl (centres undefined) | 94.59
COc1ccccc1CC(=O)NC(C)c1nc2cccnc2n1C(C)C (centres undefined) | -9.677
CN1C[C@@H](C(=O)NC(C)(C)C)[C@@]2(COc3ccc(F)cc3C2=O)C1 | 28.72
Fc1ccccc1CN1CCCN(c2ncnc3[nH]ccc23)CC1 | 14.79
Cl.c1csc(-c2noc(C3CNC3)n2)c1 | 106.9
Cc1ccc(N(C)C2CCCN(C(=O)Nc3ccc(F)cc3F)C2)cc1 (centres undefined) | 17.1

Compound | Percent Effect [%]
Cc1ccc(C2CSCCN2C(=O)c2cccs2)o1 (centres undefined) | -1.514
Cl.O=C(CCn1c(C(F)(F)F)cc2cccnc21)N1CCCC1 | -14.31
CN(C)C(=O)N1C[C@@H]2CC[C@H](C1)N(Cc1nnc(-c3ccco3)o1)C2 | -11.16
CN(C)c1cc(C2CCCNC2)ccn1.Cl.Cl (centres undefined) | 40.71
CSc1nc(O)c(Cc2ccccc2)c(=O)n1-c1ccccc1 | 18.81
CC(C)N1CC2(CCCN(c3ccnc4ccccc34)C2)CCC1=O (centres undefined) | 17.47
O=C(NCC1CCCO1)c1cc(-c2ccc3c(c2)CCO3)n[nH]1 (centres undefined) | -17.9
NC(=O)CCNCc1c(Cl)cccc1N1CCCC1 | -9.412
COC(=O)COn1c(OC)nc2ccccc2c1=O | 32.68
Cc1ccc(NC(=O)CNc2cccc(C(N)=O)c2C)c(C)c1 | -29.06
COc1ccc(N(C(=O)c2cnc(C)cn2)C(C)C)cc1F | -10.07
COC(=O)c1cnc(C(=O)N(c2ccc(OC)c(F)c2)C(C)C)cn1 | 77.94
COC(=O)C1CCN(C(=O)c2nnc3ccc(C)cc3n2)CC1 | -19.31
c1cc(-c2c[nH]nc2C2CCCCC2)nc(N2CCCCCC2)n1 | 77.63
N#Cc1cn[nH]c1NCc1cc(I)cc(I)c1O | 104.4
CC(NC(=O)NCc1ccccc1F)(C(=O)O)c1ccco1 (centres undefined) | -0.26
Cc1nc(CN2CCc3nc(NC(C)C)nc(C)c3C2)cs1 | 38.07
Cc1c(C(=O)N2CCN(C)CC2)n(C)c2ccc(Cl)cc12 | 29.74
CN(C1CCCCC1)S(=O)(=O)N1CCN(Cc2ccon2)CC1 | 27.01
O=C(O)C(F)(F)F.O=C(O)C(F)(F)F.O=C(O)C(F)(F)F.c1cnc(NC[C@H]2OC[C@@H]3CCN(Cc4cccnc4)C[C@@H]32)nc1 | 43.57
c1ccc2ncc(CC3CCNC3)cc2c1 (centres undefined) | -46.09
c1ccc(-c2cc(CN3C[C@H]4CC[C@H]3C4)on2)cc1 | 18.4

Compound | Percent Effect [%]
Cn1c(CN2CCN(CC3CCCO3)CC2)nc2ccccc21 (centres undefined) | 22.41
CCOc1ccc(NC(C)=O)cc1S(=O)(=O)Nc1nccs1 | 7.151
O=C(C[C@@H]1COC[C@H]2CN(Cc3ccc(F)cc3)C[C@@H]12)N1CCCC1.O=C(O)C(F)(F)F | -5.358
Cc1ccc(-c2cc(N)c(=O)n(C(C)C(=O)NC(C)C)n2)o1 (centres undefined) | 26.87
Cc1cccc(SC2CCN(C(=O)CCCn3cnnn3)CC2)c1 | 50.26
Cc1cccc(OC2CCN(C(=O)c3ccc4c(c3)OCO4)CC2)n1 | 37.52
COc1ncccc1CNCc1c(C(C)C)nn(C)c1N(C)C | 63.07
OCc1ccc(CN(CCCn2ccnc2)Cc2cccnc2)o1 | 33.2
COC(=O)c1ccc(C(=O)NCc2ccc(Br)cc2)cn1 | 95.13
Cc1nc(N)cc(C2(C)CCCNC2)n1 (centres undefined) | 52.22
Cn1cc(CNC2CCCOc3c2ccc2ccccc32)cn1 (centres undefined) | 52.41
COc1ccc(S(=O)(=O)Nc2cnc(N(C)C)nc2)cc1 | -14.34
COc1ccccc1N1CCC(CNCc2cccc(C#N)c2)C1 (centres undefined) | 33.02
Cc1nn(C)c2nc(-c3ccccn3)nc(NCCCOC(C)C)c12 | 64.07
COc1ccc(C(=O)N2CC(=O)N(C3CCC3)CC(O)C2)cc1OC (centres undefined) | -13.29
CC(C)(C)NC(=O)N1CCCn2nc(C(=O)Nc3ccccc3)cc2C1 | 16.42
CCn1nccc1CN(C)c1[nH]cnc2nc(C)nc1-2 | 1.62
O=C(NCCC1COc2ccccc2O1)c1ccc(-c2cc[nH]n2)nc1 (centres undefined) | 70.18
Cc1ccc(CN2CC[C@H]3OCC[C@@H](c4nc(C)no4)[C@H]3C2)cc1 | 12.84
Cn1cc(C2=NOC(C(=O)NC3(c4cccc(F)c4)CCCC3)C2)cn1 (centres undefined) | -24.87
Cn1cc(CN2CCCCC2c2ccc(-c3cnn(C)c3)nc2)cn1 (centres undefined) | 0.8308
CCNC(=O)N1CCN(c2nc3ccccc3n2C)CC1 | 17.71

Compound | Percent Effect [%]
OCCCN(CCn1cncn1)c1ccccc1 | -44.33
Cc1ccccc1OC1CCN(CC(=O)Nc2c(C)nn(C)c2C)CC1 | 59.98
CC(=O)Nc1cccc2c1ccn2CC(=O)Nc1n[nH]c(CC(C)C)n1 | -27.06
O=S(=O)(c1ccc(F)cc1F)N1CCCCC1c1nnc2n1CCCC2 (centres undefined) | 10.12
Cn1nc(CN2CCCN(C3CCCC3)CC2)c2c(Cl)cccc21 | 60.03
CNC(=O)c1cc2ccccc2n1C | -0.05075
O=C(Nc1ccnc(OC2CCOC2)c1)c1ccc(F)cc1Cl (centres undefined) | 1.296
Cc1noc(C)c1CCC(=O)N[C@@H]1CC[C@@H](Oc2cccnc2)[C@@H]1O | 15.37
CNc1cccc(C2CN(C(=O)c3c[nH]cn3)CCO2)n1 (centres undefined) | 6.6
CCCn1cc(-c2ccnc(NC3CCc4ccccc4C3)n2)c(C)n1 (centres undefined) | 8.734
Cc1ccccc1CSc1ncc(Br)c(C(=O)O)n1 | 12.49
CCn1ncc2c1CCCC2NCc1cccc2c1OCO2 (centres undefined) | -8.826
CN(C)CCNCCC(c1ccccc1)C1CCOC(C)(C)C1.O=C(O)C(=O)O (centres undefined) | 21.42
O=C(Cc1noc2ccccc12)N1CCCC1c1noc(C2CC2)n1 (centres undefined) | 0.3643
CN(c1ncccc1CNC(=O)c1cscn1)C1CCCCC1 | 20.11
COCC(C)NC(=O)CCSc1ccc(F)cc1 (centres undefined) | -22.42
Cc1nn(C)c2c(NCc3ccncc3)nc(C3CC3)nc12 | -8.977
COC(=O)[C@@H](NC(=O)c1coc(COc2cccc(F)c2)n1)C(C)C | 30.38
CN1C(=O)C2(CC(=O)Nc3[nH]ncc32)c2cc(Cl)ccc21 (centres undefined) | 9.602
CC(C)c1nc(CSc2nnc(C3CC3)n2CC(N)=O)no1 | 15.19
CCc1ccc(CN2CCN(c3ccc(Cl)nn3)CC2)nc1 | 44.3
